# Laboratory results published in PMC5540273 (PLoS ONE, 2017).
# Like-named read-outs stand apart in the source and are kept apart here.
# Columns and labels:
# ZAK = details: concentration: 1 μM, replicates: in singlicate; n = 1
# ZAP70 = details: concentration: 1 μM, replicates: in singlicate; n = 1
# p38-alpha = tested on: T1, p38-alpha; details: n = 1
# T1 construct: gene MAPK14
# p38-beta = tested on: T2, p38-beta; details: concentration: 1 μM, replicates: in singlicate; n = 1
# T2 construct: gene MAPK11
# p38-delta = details: concentration: 1 μM, replicates: in singlicate; n = 1
# p38-gamma = tested on: T3, p38-gamma; details: concentration: 1 μM, replicates: in singlicate; n = 1
# T3 construct: gene MAPK12
# [1] = concentration: 1 μM, replicates: in singlicate
# 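Also: KINOMEscan kinase panel screen.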
Structure (SMILES),%Inh (ZAK) [%],%Inh (ZAP70) [%],%Inh (p38-alpha; [1]) [%],%Inh (p38-beta) [%],%Inh (p38-delta) [%],%Inh (p38-gamma) [%],%Inh (p38-alpha; 1 µM) [%]
CSc1ccc(NC2=C(c3ccc(Cl)cc3)C(=O)NC2=O)cc1 [SB-317658],28,0,0,12,11,0,–
CN(c1ccc(NC(=O)N2CCN(CCCN3CCOCC3)CC2)cc1)c1ccnc(Nc2ccc(CS(C)(=O)=O)cc2)n1.Cl [GW830899],5,0,9,0,0,41,–
N#CC1(c2cccc(C(=O)Nc3cccc(Oc4ccc5nc(NC(=O)C6CC6)sc5n4)c3)c2)CC1,90,0,40,36,0,26,–
COc1ccc(NC(=O)c2ccoc2)cc1-c1ccc(C(=O)NCC2CC2)cc1 [GW810437],2,36,10,1,0,0,–
NCCC(NC(=O)c1cc(Br)c(-c2ccnc3[nH]ccc23)s1)c1ccccc1.O=C(O)C(F)(F)F.O=C(O)C(F)(F)F (stereo not drawn) [GSK1307810],10,0,8,0,21,0,–
Cc1ccc(NC(=O)c2ccnc(N3CCCCC3)c2)cc1-c1ccc(C(=O)NCC2CC2)cc1 [GW775610],21,0,99.9,100,2,62,–
COc1cc(Nc2nccc(N3CCC(NC(=O)Nc4ccc5c(c4)OCO5)C3)n2)cc(OC)c1OC (stereo not drawn) [GSK1379766],34,0,0,0,24,0,–
Cn1cc(-c2cnc(N)c3c(-c4ccc5c(c4)CCN5C(=O)Cc4ccccc4)csc23)cn1 [GSK2593074],59,0,8,1,0,14,–
COc1cccc(CC(=O)N2CCc3cc(-c4cn(C)c5ncnc(N)c45)ccc32)c1 [GSK2608899],0,0,0,0,48,0,–
Cc1ccc(Nc2ccnc(Nc3ccc(C)c(F)c3)n2)cc1O.Cl [GW582868],2,0,0,0,30,0,–
COc1ccc(C)c(Nc2ccnc(Nc3ccc(-c4cnc[nH]4)cc3)n2)c1.Cl [GW784041],92.4,0,0,14,11,42,–
Fc1cc(Cl)ccc1Nc1ccnc2cc(-c3ccc(CN4CCSCC4)o3)ccc12 [GW560106],52,0,35,0,36,0,–
Cc1ccc(-c2ccc3occ(-c4ccc(S(C)=O)cc4)c3c2)nn1 (stereo not drawn),0,13,0,10,0,0,–
CS(=O)(=O)c1cccc(CNc2nc(Nc3ccc4c(c3)CCC(=O)N4)ncc2C(F)(F)F)c1,0,43,3,0,8,4,–
O=C(Nc1c(F)cccc1F)c1cc(C(=O)c2ccccc2F)c[nH]1 [GSK1326180],0,0,–,15,0,7,47
CCNC(=O)/C=C/c1n[nH]c2cc(Sc3ccccc3C(=O)NC)ccc12,48,0,13,11,18,16,–
Nc1ncc(-c2ccc3nccc(-c4ccncc4)c3c2)cc1S(=O)(=O)N1CCCCC1 [GSK1693850],22,0,0,0,36,22,–
Cc1cccc(Nc2nc(NCCN)ncc2C(N)=O)c1 [GSK1292139],0,74,45,0,24,0,–
COC(=O)Nc1nc2cc(Oc3ccc(NC(=O)Nc4cccc(SC)c4)cc3)ccc2[nH]1.Cl [GW697999],96.3,0,54,0,28,4,–
CC(C)c1nc(-c2cccc(NS(=O)(=O)c3c(F)cccc3F)c2)c(-c2ccnc(Nc3ccc(N4CCOCC4)nc3)n2)s1.Cl [GSK1723980],98.6,0,27,10,0,0,–
CC(C)(C)c1ccc(C(=O)Nc2cn3cc(-n4ccnc4)ccc3n2)cc1,7,0,11,9,21,0,–
Cl.N#CCc1ccc(Nc2nccc(Nc3ccc(Oc4ccccc4)cc3)n2)cc1 [GW639905],45,0,0,0,5,0,–
Cl.Cl.NC(CNC(=O)c1cc(Br)c(-c2ccnc3[nH]ccc23)s1)c1ccccc1 (stereo not drawn) [GSK1322949],11,0,23,0,14,50,–
CN(c1ccc(F)c(NC(=O)c2cccc(OC(C)(C)C#N)c2Cl)c1)c1ccc2nc(NC(=O)C3CC3)sc2n1,64,0,70,6,0,37,–
Cc1ccc(NC(=O)c2ccc(Cl)c(Cl)c2)cc1-c1ccc(C(=O)Nc2ccncc2)cc1 [GSK1398460],49,0,0,12,24,0,–

Structure (SMILES),%Inh (ZAK) [%],%Inh (ZAP70) [%],%Inh (p38-alpha; [1]) [%],%Inh (p38-beta) [%],%Inh (p38-delta) [%],%Inh (p38-gamma) [%],%Inh (p38-alpha; 1 µM) [%]
COc1cccc(-c2nc(-c3ccccc3)[nH]c2-c2ccncc2)c1 [SB-610250],5,0,98.2,32,44,0,–
O=C(O)C(F)(F)F.O=c1[nH]ccc2nc(N[C@@H]3CCNC3)nc(Nc3ccc4c(c3)S(=O)(=O)CC4)c12 [GSK2181306],0,1,0,0,44,23,–
CN(c1ccc2c(c1)nc(NCc1ccccc1)n2C)c1ccnc(Nc2ccc(CS(C)(=O)=O)cc2)n1.Cl [GW811603],4,27,2,0,27,0,–
Cn1cc(-c2ccc3c(c2)CCN3C(=O)Cc2cc(F)cc(C(F)(F)F)c2)c2c(N)ncnc21 [GSK2635225],11,0,0,0,46,0,–
Cc1nn2c(=O)cc(N3CCO[C@H](C)C3)nc2n1Cc1cccc(Cl)c1Cl [GSK2373693],15,0,66,0,15,0,–
Cc1ccccc1CC(=O)N1CCc2cc(-c3cn(C)c4ncnc(N)c34)ccc21 [GSK2603346],0,0,0,0,27,0,–
CCNc1nccc(-c2c(-c3ccc(F)cc3)ncn2C2CCN(C)CC2)n1,7,0,99.8,63,0,36,–
Cc1ccc(O)cc1Nc1ccnc2cc(-c3ccc(CN4CCCCC4)o3)ccc12 [GW557777],75,0,15,6,0,18,–
Cl.Cl.NCC(NC(=O)c1cc(-c2cccnc2)c(-c2ccnc3[nH]ccc23)s1)c1ccccc1 (stereo not drawn) [GSK1323434],7,0,31,0,21,32,–
Cc1ccc(NC(=O)c2cccc(N3CCCCC3)c2)cc1-c1ccc(C(=O)NCC2CC2)cc1 [GSK1917008],33,0,99.9,99.4,46,50,–
CCOc1nccc(-c2c(-c3ccc(F)cc3)ncn2C2CCNCC2)n1 [SB-249175],15,32,99.3,100,4,43,–
COC(=O)Nc1nc2ccc(Oc3ccc(NC(=O)Nc4cc(C(F)(F)F)ccc4F)cc3)cc2[nH]1.Cl [GW654607],98,0,88,70,65,9,–
Cc1cccc(Nc2nc(N[C@H]3CCCC[C@H]3N)ncc2C(N)=O)c1.Cl [GSK986310],0,92.9,0,0,45,0,–
Fc1cc(Cl)ccc1Nc1ccnc2cc(-c3ccc(CN4CCOCC4)o3)ccc12 [GW560109],50,3,28,0,25,0,–
Cn1cc(-c2ccc3c(c2)CCN3C(=O)Cc2cc(F)cc(F)c2F)c2c(N)ncnc21 [GSK2634140],0,0,0,0,14,2,–
COc1cc(Nc2ccnc3cc(-c4ccncc4)ccc23)cc(OC)c1OC.Cl [GW494610],49,8,52,66,2,0,–
CC(C)NCC(Cc1ccccc1)NC(=O)c1cc(Br)c(-c2ccnc3[nH]ccc23)s1.Cl.Cl (stereo not drawn) [GSK1383281],73,0,0,0,16,0,–
CCn1cnc2c(NCc3ccccc3)ncnc21 [SKF-96418],0,30,0,0,0,0,–
CN(c1ccc(NC(=O)Nc2cccc(Cl)c2)cc1)c1ccnc(N)n1.Cl [GW830707],0,0,0,6,0,0,–
O=C(O)C(F)(F)F.O=c1[nH]ccc2nc(N[C@@H]3CCNC3)nc(Nc3cc(Cl)cc(Cl)c3)c12 [GSK2188764],0,1,0,0,18,23,–
Nc1ncnc2scc(-c3ccc(NC(=O)Cc4cc(F)ccc4F)cc3)c12.O=C(O)C(F)(F)F [SB-731254-M],4,0,0,7,0,41,–
COc1ccc(C2=C(Nc3cccc(O)c3)C(=O)NC2=O)cc1 [SB-390766],7,0,23,0,94.4,0,–
COc1cccc(NC(=O)NCCNc2ccnc(Nc3ccc(F)cc3)n2)c1 [GSK1379879],34,17,0,0,59,0,–
COC(=O)Nc1nc2ccc(Oc3ccc(CC(=O)Nc4cc(C(F)(F)F)ccc4F)cc3)cc2[nH]1 [GW680903],91.6,38,6,0,47,0,–
Cl.O=C(Nc1ccc(Oc2ccc3[nH]c(NC(=O)c4ccco4)nc3c2)cc1)Nc1cc(C(F)(F)F)ccc1F [GW683134],99.2,0,65,74,39,0,–

Structure (SMILES),%Inh (ZAK) [%],%Inh (ZAP70) [%],%Inh (p38-alpha; [1]) [%],%Inh (p38-beta) [%],%Inh (p38-delta) [%],%Inh (p38-gamma) [%],%Inh (p38-alpha; 1 µM) [%]
c1ccc(Oc2ccc(Nc3ccnc4cc(-c5ccc(CN6CCCCC6)o5)ccc34)cc2)nc1 [GW567143],66,0,0,0,0,0,–
O=C(Nc1n[nH]c2cc(-c3cccs3)ccc12)C1CC1 [SB-731284],22,12,0,0,0,22,–
O=C(Nc1n[nH]c2nc(-c3ccccc3O)ccc12)C1CC1 [SB-711880],0,0,0,0,0,39,–
CN(C)CCNS(=O)(=O)c1ccc(-c2ccnc3[nH]ccc23)cc1 [GSK977620],83,0,0,1,39,0,–
CC(=O)Nc1cn2nc(Oc3cccc(NC(=O)c4cccc(C(F)(F)F)c4)c3)ccc2n1,98.6,0,32,28,0,34,–
Nc1ncc(-c2cn[nH]c2)c2scc(-c3ccc4c(c3)CCN4C(=O)Cc3ccccc3)c12 [GSK2593067],50,4,0,0,15,0,–
Cc1cc(-c2ccnc(Nc3cccc(C#N)c3)n2)cc(C)c1O [GSK1440913],16,2,0,0,99.7,91.6,–
O=C1NC(=O)C(c2ccccc2Cl)=C1Nc1cccc(Cl)c1 [SB-342409],21,0,0,0,28,0,–
CC(C)c1nc(-c2ccc(F)c(NS(=O)(=O)c3c(F)cccc3F)c2)c(-c2ccnc(Nc3ccc(N4CCOCC4)nc3)n2)s1 [GSK1804250],98.3,0,96,38,57,1,–
CCn1c(-c2nonc2N)nc2c(-c3ccccc3)ncc(OCCCN)c21.O=C(O)C(F)(F)F.O=C(O)C(F)(F)F [GSK260205],0,0,99.5,65,26,2,–
CNc1nccc(-c2ccc3c(N)n[nH]c3c2)n1 [GSK2206003],22,0,6,0,22,25,–
COc1cccc(C2=C(Nc3cccc(O)c3)C(=O)NC2=O)c1 [SB-390771],38,5,0,0,45,18,–
Cc1ccc(C)c(NC(=O)Nc2ccc(C)c(-c3ccc(C(=O)Nc4ccncc4)cc3)c2)c1 [GSK1398473],70,0,0,0,38,0,–
Cc1cc(-c2c(-c3ccc(F)cc3)ncn2CCCN2CCOCC2)nc(N)n1 [SB-222517],13,15,22,17,0,27,–
O=C(Nc1n[nH]c2nc(-c3cccc(O)c3)ccc12)C1CC1 [SB-711805],25,23,7,18,0,12,–
CN1CCN(Cc2ccc(NC(=O)Nc3ccc(N(C)c4ccnc(Nc5ccc(CS(C)(=O)=O)cc5)n4)cc3)cc2)CC1.Cl [GW827654],21,52,0,0,0,48,–
Nc1cccc(-c2ccc3c(N)n[nH]c3c2)c1 [GSK2193613],11,0,6,0,17,45,–
Cc1ccc(O)cc1Nc1ccnc2ccc(C(C)(C)C)cc12 [GW856805],0,15,1,16,0,41,–
O=C(Nc1n[nH]c2nc(-c3ccccc3)ccc12)C1CC1 [SB-708999],15,19,10,29,25,2,–
N#Cc1cnc2cc(-c3cnc(CNCCN4CCOCC4)s3)ccc2c1Nc1ccc(Oc2ccccc2)cc1 [GW664114],95.6,59,0,0,37,0,–
COc1cc(Nc2nccc(N3CCC(NS(=O)(=O)c4ccc(NC(C)=O)cc4)CC3)n2)cc(OC)c1OC [GSK1379825],64,5,0,52,11,0,–
CN(C)CCOc1ccc(-c2cc(-c3ccc(Cl)c(O)c3)c(-c3ccncc3)[nH]2)cc1.Cl.Cl [SB-684387],20,20,54,70,19,23,–
CN(C)c1ncnc2nc[nH]c12 [SKF-31736],0,7,7,0,0,2,–
COc1cccc2c(-c3ccncc3)c(-c3ccc(F)cc3)nn12 [GW468513],16,9,99.9,82,34,0,–
